High-throughput results (PubChem BioAssay)
Sampled rows, rich in hits. Any-hit rate of the full collection: about 1.5%.
GALK inhibitor = galactokinase (human) inhibition; AID 1868; 0.007% of 270,000 active; Potency, µM (titrated, usually from 57.5 µM), usual class: inhibitors; Purified GALK, Kinase-Glo residual ATP luminescence
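Galactose (100 uM) and ATP (35 uM) were turned over by 5 nM GALK for 1 h at RT. Kinase-Glo Plus then converted the remaining ATP into a luminescent signal.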
rTrxR1 inhibitor = blocks rat thioredoxin reductase 1; Potency, µM (series often up to 114 µM), actives largely listed as inhibitors; recombinant rTrxR1, NADPH fluorescence consumption, selenite substrate; 1% of 390,000 active; note: nearly all actives have a fitted effect of over 65% in size
Target sequence (O89049 whole entry, looked up): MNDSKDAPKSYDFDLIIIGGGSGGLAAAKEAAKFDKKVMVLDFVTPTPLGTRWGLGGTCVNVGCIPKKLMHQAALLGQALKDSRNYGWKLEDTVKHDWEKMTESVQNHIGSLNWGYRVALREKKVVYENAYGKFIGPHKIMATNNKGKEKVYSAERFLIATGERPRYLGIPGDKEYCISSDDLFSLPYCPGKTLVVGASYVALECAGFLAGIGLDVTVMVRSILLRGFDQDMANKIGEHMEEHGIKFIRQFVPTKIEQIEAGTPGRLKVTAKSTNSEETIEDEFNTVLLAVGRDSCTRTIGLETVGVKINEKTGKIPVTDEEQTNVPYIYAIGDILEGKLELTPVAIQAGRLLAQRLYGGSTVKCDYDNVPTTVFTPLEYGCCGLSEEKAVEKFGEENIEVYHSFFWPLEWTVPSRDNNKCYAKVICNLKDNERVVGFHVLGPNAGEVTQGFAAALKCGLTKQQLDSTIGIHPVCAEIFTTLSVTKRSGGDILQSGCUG
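Rat TrxR1 (90 nM in the dispensed reagent) was pre-reduced with 400 uM NADPH for 5 min at room temperature, then incubated with compound for 15 min. After 400 uM selenite was added, NADPH fluorescence (Ex 340/Em 450 nm) was followed for 8 min.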
Coupling enz = inhibits coupling enzyme system, counter-screen for aldolase hits. coupling enzyme system counterscreen, AmpLite Red fluorescence. activity change, negative = inhibition, % at 58.2 µM, hits read low. 0.67% of 290,000 active. AID 2472; in the data active = activity change below about -30%
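Counterscreen lacking aldolase: glyceraldehyde-3-phosphate coupling-enzyme reagent preincubated 10 min at RT with compound (at 57.5 uM final), then substrate/coupling system with AmpLite Red added; fluorescence read at 525/598 nm after 20 min RT.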
TrxR1 substrate = substrates of rat thioredoxin reductase 1. O89049. AID 588456. Potency, µM (titrated, usually from 114 µM). 0.01% of 390,000 active. purified TrxR1 substrate turnover, NADPH consumption readout; note: nearly all actives have a fitted effect of over 50% in size
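Rat TrxR1, dispensed at 90 nM, was prereduced with 400 uM NADPH (final) for 5 min at ~22 deg C, then incubated with compound 15 min before 400 uM selenite. A first-read NADPH fluorescence drop versus no-compound background flagged substrates.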
USP1 inh = blocks the human USP1/UAF1 deubiquitinase complex; recombinant USP1/UAF1, Ub-Rhodamine cleavage fluorescence; Potency, µM (top dose mostly 57.1 µM), most hits filed as inhibitors; 0.23% of 390,000 active; AID 743255; O94782; note: nearly all actives have a fitted effect of over 60% in size
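USP1/UAF1 complex (1 nM) preincubated 15 min at room temperature with compound, then Ub-Rho substrate (150 nM final) added. Kinetic fluorescence at 480/540 nm over 6 reads at 60 s intervals; 50 mM HEPES pH 7.8, 0.5 mM EDTA, 0.1 mg/ml BSA, 1 mM TCEP, 0.01% Tween-20.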
Large screens that a line does not name were inactive. Unless noted, calls come from the whole dose curve; as a rule, active = well fitted curve in the direction sought with a large enough effect; inconclusive = small, poorly fitted or top-dose-only effect, or another doubt; inactive = no such curve, though single readings can be large; an effect the other way counts as inactive or inconclusive.

Cc1ccccc1-c1nc(CN2CCN(C(=O)c3ccco3)CC2)c(C)o1	rTrxR1 inhibitor 56µM
O=C(NCCn1cc(SCc2ccc(F)cc2)c2ccccc21)c1c(F)cccc1F	Coupling enz -39, USP1 inh inconclusive (no result: GALK inhibitor)
O=C(CCN1CCC2CCC(C2)C1)c1ccccc1 (stereo not given)	rTrxR1 inhibitor 0.71µM (no result: GALK inhibitor, Coupling enz)
CCN(Cc1ccc2c(c1)OCO2)C(=O)/C=C/c1cccc(Br)c1	none
COc1ccc(OC)c(C2=Nn3c(nnc3-c3ccccc3C)SC2)c1	none (no result: GALK inhibitor, rTrxR1 inhibitor, TrxR1 substrate, USP1 inh)
Cc1cccc(NC(=S)NCC23C=CC(O2)C2C(=O)N(c4ccc(Cl)cc4)C(=O)C23)c1 (stereo not given)	rTrxR1 inhibitor 7.9µM
Nc1nc2[nH]cc(CCc3ccc(C(=O)N[C@@H](CCC(=O)O)C(=O)O)cc3)c2c(=O)[nH]1	none (no result: GALK inhibitor, Coupling enz, USP1 inh)
O=C(O)/C=C/C(=O)Nc1ccccc1SC(F)(F)F	rTrxR1 inhibitor 35µM
CCOC(=O)/C=C(/C)N1N=C(c2ccc(OC)cc2)CC1c1cccc([N+](=O)[O-])c1 (stereo not given)	rTrxR1 inhibitor 50µM
Cc1cnc2ccc(I)cc2c1/C=C/c1ccc(N(C)C)cc1	none (no result: GALK inhibitor, Coupling enz, USP1 inh)
COc1ccc2nc(NC(=O)c3cc(=O)c4ccccc4o3)sc2c1	USP1 inh inconclusive (no result: GALK inhibitor, Coupling enz)
Cc1ccccc1C(=O)NC(=S)Nc1ccc(N2CCOCC2)cc1	rTrxR1 inhibitor 56µM
CC(C)CCNC(=O)CCS(=O)(=O)c1cccc2nonc12	rTrxR1 inhibitor 56.2µM
COc1cccc(/C=N/NC(=O)c2c(C)nc3ccc(Br)cn23)c1	Coupling enz -33.1
Oc1ccc2ccccc2c1C=Nc1ccc(Cl)cn1	Coupling enz -45.6
COC(=O)c1ccccc1S(=O)(=O)N1CCc2nc(COc3ccccc3)c3c(c2C1)CO[C@@H](C)C3	none (no result: GALK inhibitor, rTrxR1 inhibitor, TrxR1 substrate, USP1 inh)
C=CCN1CCN(C(c2ccc(Cl)cc2)c2nnnn2CCc2ccc(OC)c(OC)c2)CC1 (stereo not given)	none
N#Cc1cccc(CS(=O)(=O)c2nnnn2C2CCCCC2)c1	none (no result: GALK inhibitor, rTrxR1 inhibitor, TrxR1 substrate, USP1 inh)
CC1=Nc2ccccc2/C1=C\c1nc(-c2ccc(C(F)(F)F)cc2)oc1O	rTrxR1 inhibitor inconclusive, USP1 inh 13µM
CCOC(=O)c1cc2c(=O)n3ccccc3nc2n(Cc2ccco2)c1=NC(=O)c1cccc(Br)c1	rTrxR1 inhibitor 3.98µM, USP1 inh inconclusive (no result: GALK inhibitor, Coupling enz)
CC(C)CCn1nnnc1C(c1ccccc1)N1CCN(C)CC1 (stereo not given)	none
COC(=O)c1ccc(NC(=O)c2nc(SCc3ccccc3F)ncc2Cl)cc1	none (no result: GALK inhibitor, Coupling enz, USP1 inh)
Cc1ccc(NC(=S)NCC23C=CC(O2)C2C(=O)N(c4ccc(C)cc4)C(=O)C23)cc1 (stereo not given)	rTrxR1 inhibitor 10µM
CCCCc1nc2c(c3c1C[C@H](C)OC3)CN(C(=O)N[C@H](C(=O)OC)C(C)C)CC2	none (no result: GALK inhibitor, rTrxR1 inhibitor, TrxR1 substrate, USP1 inh)
N#Cc1nc(NCCO)nc(Nc2ccccc2)n1	none (no result: GALK inhibitor, rTrxR1 inhibitor, TrxR1 substrate, USP1 inh)
O=C(COc1ccccc1C(=O)Nc1cccc(F)c1)Nc1ccc(Br)cc1	none (no result: GALK inhibitor, Coupling enz, USP1 inh)
COc1cccc(/C=C/c2ccc3ccccc3[n+]2C)c1OC	none (no result: GALK inhibitor, Coupling enz, USP1 inh)
COC(=O)c1cccc(-c2ccc(/C=N/N3C(=O)C4C5C=CC(C6CC56)C4C3=O)o2)c1 (stereo not given)	none
COCCN1C=C2C(=O)C(C)(OC(=O)CCC(=O)OC)C(=O)C(Br)=C2C=C1c1ccc(OC)cc1 (stereo not given)	Coupling enz -30.1, TrxR1 substrate inconclusive, USP1 inh 25.1µM (no result: GALK inhibitor)
COC1(OC)N=C(N)C2(C#N)C(c3ccc(F)cc3)C12C#N (stereo not given)	none
O=Cc1c(Cl)nc2ccccn2c1=O	rTrxR1 inhibitor 18µM
COc1cc(/C=C2\C(=O)ON=C2c2ccccc2)cc(Br)c1O	GALK inhibitor inconclusive, rTrxR1 inhibitor 11µM, USP1 inh inconclusive
O=C(C[n+]1cccc2cc(Cl)ccc21)c1ccc(I)cc1	none (no result: GALK inhibitor, Coupling enz, USP1 inh)
Cc1ccnc(N/C=C(\C#N)c2nc(-c3cccc(Br)c3)cs2)c1	USP1 inh 22.4µM
Oc1ccc(Cl)cc1C1C=C(c2ccc3c(c2)OCO3)NC(c2cc(Br)ccc2F)N1 (stereo not given)	rTrxR1 inhibitor inconclusive (no result: GALK inhibitor, Coupling enz, USP1 inh)
CCOC(=O)N1CCN(Cc2c(O)ccc3ccccc23)CC1	rTrxR1 inhibitor 12.6µM
CCOC(=O)C1Nc2ccc(C(F)(F)F)cc2C2c3ccccc3CC12 (stereo not given)	none (no result: GALK inhibitor, Coupling enz)
COc1cc(C2C(C#N)=C(N)N(c3ccc(F)cc3)C3=C2S(=O)(=O)CC3)ccc1O (stereo not given)	rTrxR1 inhibitor 11.2µM
COC(=O)CCC(=O)OC1(C)C(=O)C2=CN(c3ccc(OC)cc3)C(c3ccc(OC)cc3)=CC2=C(Br)C1=O (stereo not given)	USP1 inh inconclusive (no result: GALK inhibitor)
COc1cccc(C2=Nn3c(nnc3-c3ccc(OC)cc3OC)SC2)c1	none (no result: GALK inhibitor, rTrxR1 inhibitor, TrxR1 substrate, USP1 inh)
COC(=O)N[C@H](c1ccccc1)C(C(C)=O)C(=O)OC (stereo not given in full)	none (no result: GALK inhibitor, rTrxR1 inhibitor, TrxR1 substrate, USP1 inh)
N#Cc1cccc(CS(=O)(=O)c2nc3ccccc3s2)c1	none (no result: GALK inhibitor, rTrxR1 inhibitor, TrxR1 substrate, USP1 inh)
Cc1ccc(CN2CCN(C(=O)C3CCCO3)CC2)cc1 (stereo not given)	none
CCCCC1(CO)C(=O)N(c2ccccc2)N(c2ccccc2)C1=O	none (no result: GALK inhibitor)
COc1ccc(C=C2C=C(C(C)(C)C)C(=O)C(C(C)(C)C)=C2)cc1OC	rTrxR1 inhibitor 11.2µM
CO[C@H]1C=CO[C@@]2(C)Oc3c(C)c(O)c4c(O)c(c(C=NN5CCN(C)CC5)c(O)c4c3C2=O)NC(=O)C(C)=CC=C[C@H](C)[C@H](O)[C@@H](C)[C@@H](O)[C@@H](C)[C@H](OC(C)=O)[C@@H]1C	Coupling enz -51
O=C1CC(c2ccco2)CC2=C1C=Nc1ccccc1N2 (stereo not given)	rTrxR1 inhibitor inconclusive
O=C1ON=C(c2ccccc2)/C1=C/c1ccccc1	rTrxR1 inhibitor 4.5µM
